“And” between values parts separate entries of the source, which are not always exact repeats. Equal entries are not always repeated. The source made the active and inactive calls.
Key:
[1] = compounds binding Alexa647 anti-His antibody – biochemical, small-molecule microarray, 635 nm fluorescence, artefact control for SMM control protein annotation, primary screen (AID 1128); settings: higher = more signal;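 further: score merges feature fluorescence with signal-to-noise for each printed compound spot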
[2] = system: Human papillomavirus type 1a E7 protein (residues 1-88); test: HPV1a E7 small-molecule binders, primary screen, biochemical, small-molecule microarray, residues 1-88, 635 nm (AID 1129); settings: small-molecule microarray binding, fluorescence 635 nm; higher = more signal
[3] = target: Focal adhesion kinase 1 (Homo sapiens) (UniProt Q05397); test: PTK2 protein binding on printed compound slides – biochemical, small-molecule microarray, 635/667 nm fluorescence, BSA, DTT, primary screen (AID 1130); settings: 635 nm fluorescence, higher = more signal;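 further: composite of spot emission at 667 nm and signal to noise over triplicate slides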
Sequence of Focal adhesion kinase 1 (Homo sapiens) (Q05397 whole entry, looked up): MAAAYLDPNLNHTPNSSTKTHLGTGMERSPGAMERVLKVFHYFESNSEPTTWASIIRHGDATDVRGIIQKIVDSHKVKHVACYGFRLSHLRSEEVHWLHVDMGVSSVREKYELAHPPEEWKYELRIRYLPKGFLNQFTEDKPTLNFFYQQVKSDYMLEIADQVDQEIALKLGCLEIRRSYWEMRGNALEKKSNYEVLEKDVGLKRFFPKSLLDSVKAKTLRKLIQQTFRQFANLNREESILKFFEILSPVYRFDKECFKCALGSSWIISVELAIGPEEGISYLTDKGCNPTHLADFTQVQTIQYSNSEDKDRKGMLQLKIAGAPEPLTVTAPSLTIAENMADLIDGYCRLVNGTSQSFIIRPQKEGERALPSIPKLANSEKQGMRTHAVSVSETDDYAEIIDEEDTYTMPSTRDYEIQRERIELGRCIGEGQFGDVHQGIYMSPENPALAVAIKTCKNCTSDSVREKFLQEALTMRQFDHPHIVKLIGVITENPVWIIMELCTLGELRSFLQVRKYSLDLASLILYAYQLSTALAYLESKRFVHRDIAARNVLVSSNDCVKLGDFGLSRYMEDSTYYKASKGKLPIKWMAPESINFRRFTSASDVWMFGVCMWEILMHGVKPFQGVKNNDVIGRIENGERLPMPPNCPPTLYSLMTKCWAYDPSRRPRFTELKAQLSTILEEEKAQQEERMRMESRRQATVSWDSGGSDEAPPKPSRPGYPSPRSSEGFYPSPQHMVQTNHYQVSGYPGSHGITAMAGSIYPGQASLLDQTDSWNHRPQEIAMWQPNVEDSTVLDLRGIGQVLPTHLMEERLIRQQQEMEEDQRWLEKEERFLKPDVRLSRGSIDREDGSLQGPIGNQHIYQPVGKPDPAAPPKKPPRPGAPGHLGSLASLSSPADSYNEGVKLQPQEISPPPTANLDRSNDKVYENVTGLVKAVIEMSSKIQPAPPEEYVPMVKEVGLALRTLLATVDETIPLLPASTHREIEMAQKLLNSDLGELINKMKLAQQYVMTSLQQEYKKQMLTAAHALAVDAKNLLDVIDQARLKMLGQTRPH

[4] = system: Fibrinogen (Alexa647-labelled); test: Alexa647-fibrinogen binding to printed small molecules – biochemical, small-molecule microarray, 635/667 nm fluorescence, artefact control for SMM control-protein annotation, profiling panel (AID 1131); settings: fibrinogen-A647 binding fluorescence, higher = more signal;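 further: z-score merges 667 nm fluorescence with per-spot signal-to-noise over triplicate slides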
[5] = target: Follistatin (Homo sapiens) (UniProt P19883); test: FST protein binding to printed compounds – biochemical, small-molecule microarray, 635/667 nm fluorescence, primary screen (AID 1132); settings: 635 nm fluorescence, higher = more signal
Sequence of Follistatin (Homo sapiens) (P19883 whole entry, looked up): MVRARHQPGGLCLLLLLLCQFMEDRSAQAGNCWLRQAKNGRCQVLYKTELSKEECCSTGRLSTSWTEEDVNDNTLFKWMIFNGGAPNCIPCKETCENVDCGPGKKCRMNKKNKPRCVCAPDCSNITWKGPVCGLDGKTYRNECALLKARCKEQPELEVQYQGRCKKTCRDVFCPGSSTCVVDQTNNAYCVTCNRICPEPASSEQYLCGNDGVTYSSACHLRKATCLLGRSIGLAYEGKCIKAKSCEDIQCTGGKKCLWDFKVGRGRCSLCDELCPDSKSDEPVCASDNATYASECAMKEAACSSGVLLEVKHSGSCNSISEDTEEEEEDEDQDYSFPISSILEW

[6] = target: Fibroblast growth factor 2 (Homo sapiens) (UniProt P09038); test: basic fibroblast growth factor binding to printed compounds – biochemical, small-molecule microarray, 635/667 nm fluorescence, primary screen (AID 1133); settings: FGF2, fluorescence 635/667, higher = more signal
Sequence of Fibroblast growth factor 2 (Homo sapiens) (P09038 whole entry, looked up): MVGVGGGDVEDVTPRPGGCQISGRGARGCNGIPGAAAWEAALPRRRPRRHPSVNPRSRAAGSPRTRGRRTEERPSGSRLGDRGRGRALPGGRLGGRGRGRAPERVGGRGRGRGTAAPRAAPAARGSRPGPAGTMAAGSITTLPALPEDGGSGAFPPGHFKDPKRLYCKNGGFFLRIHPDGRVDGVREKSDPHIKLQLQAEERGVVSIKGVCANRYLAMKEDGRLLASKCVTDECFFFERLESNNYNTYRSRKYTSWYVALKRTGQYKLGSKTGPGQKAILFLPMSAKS

[7] = JC-1 mitochondrial potential readout, lung cancer cells – cell-based, A549, JC-1 fluorescence, basal, 24 h, 100 nL, profiling panel (AID 1138); settings: higher = more signal;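 further: A549 lung adenocarcinoma cells under basal conditions with no added stimulus; test concentration not given here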
[8] = system: Lefty1; test: Lefty1 protein binding to printed compounds – biochemical, small-molecule microarray, 635/667 nm fluorescence, primary screen (AID 1139); settings: fluorescence 635/667, higher = more signal
[9] = system: wheat germ agglutinin (Triticum aestivum), Alexa647-labelled; test: Alexa647-WGA lectin binding to printed small molecules – biochemical, small-molecule microarray, 635/667 nm fluorescence, artefact control for SMM control-protein annotation, profiling panel (AID 1140); settings: WGA-A647 binding, 635 nm fluorescence, higher = more signal;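 further: score merges 667 nm feature emission with signal to noise over triplicate slides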
[10] = target: Luciferin 4-monooxygenase (Photinus pyralis) (UniProt P08659); test: inhibition of purified Photinus pyralis luciferase – biochemical, luminescence, purified enzyme, 2006 set, primary screen (AID 1141); settings: purified firefly luciferase, SteadyGlo luminescence, 30 min; higher = more signal, called active from +8 up or from −8 down;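 further: cell-free assay with purified firefly luciferase at 100 ng per well in PBS; test concentration not given here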
Sequence of Luciferin 4-monooxygenase (Photinus pyralis) (P08659 whole entry, looked up): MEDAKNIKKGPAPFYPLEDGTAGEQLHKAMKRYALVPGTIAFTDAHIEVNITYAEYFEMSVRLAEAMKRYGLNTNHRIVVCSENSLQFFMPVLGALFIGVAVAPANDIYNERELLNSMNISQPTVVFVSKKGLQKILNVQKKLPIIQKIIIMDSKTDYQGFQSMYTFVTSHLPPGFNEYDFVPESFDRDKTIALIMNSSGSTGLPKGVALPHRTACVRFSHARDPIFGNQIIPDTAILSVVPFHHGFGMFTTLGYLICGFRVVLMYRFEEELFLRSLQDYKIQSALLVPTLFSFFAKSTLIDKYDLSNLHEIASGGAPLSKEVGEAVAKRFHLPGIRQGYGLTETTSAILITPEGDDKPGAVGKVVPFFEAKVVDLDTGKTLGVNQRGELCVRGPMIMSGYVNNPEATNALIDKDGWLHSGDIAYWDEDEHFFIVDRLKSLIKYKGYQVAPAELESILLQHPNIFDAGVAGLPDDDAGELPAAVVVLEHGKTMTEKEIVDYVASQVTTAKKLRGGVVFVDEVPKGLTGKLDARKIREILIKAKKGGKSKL

Compound	composite z-score [1]	composite z-score [2]	composite z-score [3]	composite z-score [4]	composite z-score [5]	composite z-score [6]	z-score [7]	composite z-score [8]	composite z-score [9]	z-score [10]
C=CCN(CCCC)C(=O)C(c1cccs1)N(C(=O)/C=C\C(=O)O)c1ccc(CCO)cc1 (stereo not given)	1.25 and -2.52	-0.505 and -1.38	-0.504 and -1.21	-1.08 and -1.59	-1.43 and -2.34	-1.47 and -2.18	0.65 and 0.624	-1.58 and -2.71	0.266 and -2.25	-2.48 (inactive) and -2.8 (inactive)
C[N+](C)(C)CCCCCCNC(=O)[C@@H]1C[C@@H]2C(=O)N[C@@H](CCCC[N+](C)(C)C)C(=O)N2[C@@H]1c1ccc(O)cc1	0.582 and 1.21	-0.694 and 0.212	-0.169 and -0.133	-1.44 and -0.95	1.39 and 1.34	1.47 and 1.44	-0.0687 and -0.662	0.914 and 1.04	-0.187 and -0.088	0.547 (inactive) and 0.58 (inactive)
COC(=O)[C@@]1(Cc2ccc(F)cc2)[C@H]2c3cc(C(=O)N4CCCC4)n(Cc4c(CO)[nH]cc(C)c4=O)c3C[C@H]2CN1C(=O)c1ccccc1	2.37 and 2.39	0.709 and 1.18	1.1 and 1.41	1.01 and -0.216	0.529 and 0.121	-0.351 and -0.789	0.395 and 0.404	-0.212 and -1.02	1.16 and 0.234	2.01 (inactive) and 1.01 (inactive)
C[C@@H]1CC[C@H]2C(=O)NC[C@@H](O)CN2[C@H]1c1ccc(Br)cc1	-0.035 and -0.372	-0.165 and -0.298	0.0377 and -0.438	-0.0102 and 0.0552	-0.175 and -0.142	0.0825 and 0.314	-0.386 and 1.68	0.396 and 0.0488	-0.2 and -0.0411	0.29 (inactive) and -0.467 (inactive)
C=CCN(CCCC)C(=O)C1N(CCCCCCO)C(=O)C2C(C(=O)O)C3C=CC21O3 (stereo not given)	-1.27 and 0.826	-0.618 and -0.472	-0.725 and -0.445	-0.574 and -1.65	-1.74 and -2.89	-1.97 and -2.02	-0.242 and 0.214	-2.3 and -2.2	0.483 and -1.28	0.314 (inactive) and 0.488 (inactive)
CC(C)CCN1CCc2nc(-c3ccccc3)c3c(c2C1)CO[C@@H](C)C3	0.554	0.669	0.304	0.436	0.785	0.528	1.19	0.631	0.931	-1.17 (inactive)
C=CCN(CCCC)C(=O)C1N(CCOCCO)C(=O)C2C(C(=O)O)C3C=CC21O3 (stereo not given)	1.11 and -1.66	-0.741 and -0.901	-0.619 and -0.291	-1.43 and -0.885	-0.817 and -1.32	-1.68 and -1.4	-0.409 and -0.724	-1.6 and -2.23	-0.557 and -0.16	0.694 (inactive) and 0.806 (inactive)
C[C@@H](c1ccccc1)N1C(=O)[C@H]2[C@H]3[C@H](O)[C@H](O)CC(=O)[C@@H]3CC[C@H]2C1=O	0.338	0.793	0.866	0.212	0.605	1.08	0.792	1.64	0.108	-1.87 (inactive)
C=CCN(Cc1ccccc1)C(=O)C1N(C(C)(C)CO)C(=O)C2C(C(=O)O)C3C=CC21O3 (stereo not given)	-1.67 and -0.97	-1.24 and -0.825	-0.571 and -1.31	-2.5 and -2.76	-2.21 and -1.21	-1.48 and -2.77	-0.188 and -0.414	-2.57 and -1.65	-1.76 and -0.466	0.519 (inactive) and 1.45 (inactive)
CCCCCN1CC=CC23O[C@@H]4C=CCCOC(=O)C4[C@H]2C(=O)N(C(C)CO)[C@@H]3C1=O (stereo not given in full)	1.58 and 0.0947	-0.367 and -0.292	-0.0918 and 0.206	-0.458 and 0.0661	-0.11 and -0.0282	-0.387 and -1.17	-0.449 and -0.859	0.178 and 0.382	0.138 and -0.194	0.328 (inactive) and 0.283 (inactive)
COC(=O)CC=C[C@@H](C)[C@@H](CO)NS(=O)(=O)c1ccc(C)cc1	0.929 and 0.293	0.298 and 0.512	0.0223 and -0.111	-0.223 and 0.225	0.523 and 0.791	0.646 and 0.574	-0.145 and 0.884	0.648 and 0.88	-0.22 and 0.117	0.0494 (inactive) and -0.803 (inactive)
C=CCN(CCCCC)C(=O)C1N(c2ccc(CCO)cc2)C(=O)C2C(C(=O)O)C3C=CC21O3 (stereo not given)	-1.26 and -0.352	-1.44 and -0.943	-0.886 and -0.776	-0.916 and -0.657	-0.974 and -0.877	-0.989 and -0.883	0.157 and -0.0775	-1.47 and -0.885	0.961 and -0.241	-0.929 (inactive) and -0.832 (inactive)
Cc1cc2c(nc1C)CCCN2CC(C)ON=C[C@@H](C)[C@H](OCc1ccccc1)C(C)C (stereo not given in full)	-0.265	-1.26	0.252	-0.709	0.141	-0.0657	-0.7	0.254	-0.911	0.765 (inactive)
C=C(C)C(=O)OC[C@@H]1CN2[C@@H](CC[C@@H](C)[C@@H]2c2ccc(Br)cc2)C(=O)O1	-0.0452	0.818	0.213	0.762	0.55	0.854	1.77	0.966	0.146	-0.721 (inactive)
C[N+](C)(C)CCCCNC(=O)[C@H]1C[C@H]2C(=O)N[C@@H](CCCC[N+](C)(C)C)C(=O)N2[C@H]1c1ccc(O)cc1	2.99 and 3.33	0.395 and -1.59	0.267 and -0.478	0.56 and -1.1	1.57 and 1.45	2.01 and 1.99	-0.0637 and -0.967	1.62 and 1.64	-0.608 and -1.01	0.325 (inactive) and 0.332 (inactive)
C[N+](C)(C)CCCCNC(=O)[C@@H]1C[C@@H]2C(=O)N[C@@H](CCCC[N+](C)(C)C)C(=O)N2[C@@H]1c1cccc(OCCO)c1	2.73 and 2.55	0.905 and -0.426	-0.791 and -0.306	-0.355 and 0.553	1.54 and 1.48	1.94 and 1.9	0.725 and 1.07	1.73 and 1.55	0.284 and 0.68	-1.56 (inactive) and -1.48 (inactive)
Cc1ccc(S(=O)(=O)N[C@H]2COC(=O)[C@@H](C)COC(=O)[C@H](C)NC(=O)CC=C[C@H]2C)cc1	-0.293	-0.336	-0.295	-0.343	0.162	1.09	0.637	0.72	-0.634	-0.402 (inactive)
CC(C)[Si]1(C(C)C)OCc2cc(CCCc3cc4c(c(CCc5ccccc5)n3)[Si](C(C)C)(C(C)C)OC4)nc(CCc3ccccc3)c21	-0.779 and 0.0773	-0.265 and 0.56	-0.293 and -0.0124	-0.551 and 0.0539	-0.43 and 0.238	-0.0119 and 0.483	0.627 and 0.00206	-0.11 and 0.41	-1.24 and -0.214	-1.11 (inactive) and 0.714 (inactive)
COC(=O)C1=C(C)N(Cc2ccccc2)C2=C(C(=O)c3ccccc3)[C@H](c3ccccc3)[C@@](O)(C(=O)OC)C(=O)N2[C@@H]1c1ccccc1	0.326 and -0.476	0.477 and 0.778	0.0825 and 1.11	0.435 and -0.0657	0.526 and 0.424	0.442 and 0.433	0.722 and 0.241	0.571 and 0.636	0.419 and -0.0152	-1.49 (inactive) and -0.0191 (inactive)

Source: PubChem BioAssay
